{"source": "PubChem BioAssay (Tox21)", "note": "Results filed as inconclusive are left out. A number with no mark means an inactive call. Unless noted, the call rests on the fitted dose curve; in most records, active means well fitted cell-killing curve with a large enough effect in the repeat runs; inconclusive means weak or mixed curves, or effect the other way; inactive means no such curve, though single readings can be large or run the other way."}
{"target": "Peroxisome proliferator-activated receptor gamma (Homo sapiens) (UniProt P37231)", "sequence (P37231 whole entry, looked up)": "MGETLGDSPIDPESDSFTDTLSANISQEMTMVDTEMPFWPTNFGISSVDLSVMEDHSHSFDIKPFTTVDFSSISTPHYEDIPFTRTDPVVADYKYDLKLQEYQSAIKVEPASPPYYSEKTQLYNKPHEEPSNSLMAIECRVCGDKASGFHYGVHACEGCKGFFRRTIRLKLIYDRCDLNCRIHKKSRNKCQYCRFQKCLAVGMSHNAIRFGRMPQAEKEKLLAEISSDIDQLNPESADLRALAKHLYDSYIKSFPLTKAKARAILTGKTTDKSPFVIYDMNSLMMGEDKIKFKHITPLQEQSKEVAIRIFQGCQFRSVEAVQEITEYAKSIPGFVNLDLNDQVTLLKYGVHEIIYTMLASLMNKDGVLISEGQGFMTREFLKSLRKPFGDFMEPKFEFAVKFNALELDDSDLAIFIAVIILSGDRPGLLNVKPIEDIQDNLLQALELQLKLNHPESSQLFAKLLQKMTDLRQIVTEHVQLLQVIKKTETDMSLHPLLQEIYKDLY", "assay": "qHTS assay to identify small molecule antagonists of the peroxisome proliferator-activated receptor gamma (PPARg) signaling pathway (AID 743191; calls by dose curve; further: nearly all actives have a fitted effect of over 30% in size)", "details": "HEK293H PPARg-UAS-bla, beta-lactamase ratio, antagonist, 17 h; series mostly up to 62.6 µM; ratio activity, negative = inhibition: at the top concentration", "summary_of_the_method": "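Beta-lactamase reporter under UAS control in HEK293H PPARg-bla cells; compound treatment 17 h at 37C. Read-out: fluorescence intensity after 1 h room-temperature incubation with LiveBLAzer B/G FRET substrate.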"}
{"molecule": "CC1=CC(C)C(C=O)C(C)C1", "note": "(stereo not drawn); further: on the % scale 0 is the no-effect control and ±100 the full control effect", "ratio activity, negative = inhibition": "9.62%"}
{"molecule": "Cc1cc(C)c(NC(=O)CN(CC(=O)O)CC(=O)O)c(C)c1Br", "ratio activity, negative = inhibition": "15%"}
{"molecule": "C#CC(O)C(CC)CCCC", "note": "(stereo not drawn)", "ratio activity, negative = inhibition": "1.26%"}
{"molecule": "C=C(C)C(=O)OCCCCCCCCCCCCCCCCCC", "ratio activity, negative = inhibition": "7.47% [at 29.1 µM]"}
{"molecule": "C=CCOc1nc(OCC=C)nc(OCC=C)n1", "ratio activity, negative = inhibition": "-0.535%"}
{"molecule": "OCCCCCCO", "ratio activity, negative = inhibition": "4.41% [at 81.1 µM]"}
{"molecule": "CCO[Si](CCCN=C=O)(OCC)OCC", "ratio activity, negative = inhibition": "-17%"}
{"molecule": "CC(C=O)Cc1ccc(C(C)C)cc1", "note": "(stereo not drawn)", "ratio activity, negative = inhibition": "8.2%"}
{"molecule": "CC1=CC(=O)CCC1", "ratio activity, negative = inhibition": "13.3%"}
{"molecule": "O=C(O)/C=C/c1ccc(/C=C/C(=O)O)cc1", "ratio activity, negative = inhibition": "0%"}
{"molecule": "OC[C@H]1O[C@@H]2O[C@H]3[C@H](O)[C@@H](O)[C@@H](O[C@H]4[C@H](O)[C@@H](O)[C@@H](O[C@H]5[C@H](O)[C@@H](O)[C@@H](O[C@H]6[C@H](O)[C@@H](O)[C@@H](O[C@H]7[C@H](O)[C@@H](O)[C@@H](O[C@H]8[C@H](O)[C@@H](O)[C@@H](O[C@H]9[C@H](O)[C@@H](O)[C@@H](O[C@H]1[C@H](O)[C@H]2O)O[C@@H]9CO)O[C@@H]8CO)O[C@@H]7CO)O[C@@H]6CO)O[C@@H]5CO)O[C@@H]4CO)O[C@@H]3CO", "ratio activity, negative = inhibition": "-0.31% [at 29.1 µM]"}
{"molecule": "OCc1ccccn1", "ratio activity, negative = inhibition": "4.97%"}
{"molecule": "NC(=O)CCCCC1CCSS1", "note": "(stereo not drawn)", "ratio activity, negative = inhibition": "4.67%"}
{"molecule": "CSc1ccc(C=O)cc1", "ratio activity, negative = inhibition": "7.29%"}
{"molecule": "CCCc1ccccc1O", "ratio activity, negative = inhibition": "10.2%"}
{"molecule": "CCOC(=O)Cn1c(=O)sc2cccc(Cl)c21", "ratio activity, negative = inhibition": "14.9%"}
{"molecule": "COC(=O)CCCC(=O)O", "ratio activity, negative = inhibition": "6.18%"}
{"molecule": "FC(F)(F)C(F)(F)C(F)(F)C(F)(F)C(F)(F)C(F)(F)C(F)(F)C(F)(F)C(F)(F)C(F)(F)F", "ratio activity, negative = inhibition": "-8.26% [at 5.95 µM]"}
{"molecule": "CCn1cc(C(=O)O)c(=O)c2cc(F)c(N3CCN(C)CC3)cc21", "ratio activity, negative = inhibition": "5.83% [at 29.1 µM]"}
{"molecule": "O=S(=O)(O)c1ccccc1O", "ratio activity, negative = inhibition": "5.17%"}
{"molecule": "Cc1c(C)n(CCN(C)C)c2ccc(C(=O)OCCN(C)C)cc12", "ratio activity, negative = inhibition": "-14.3%"}
{"molecule": "C=CC(=O)N1CCOCC1", "ratio activity, negative = inhibition": "0.439%"}
{"molecule": "CC(CCO)CCCC(C)(C)O", "note": "(stereo not drawn)", "ratio activity, negative = inhibition": "7.08%"}
{"molecule": "CCCCCCCCCCC1CO1", "note": "(stereo not drawn)", "ratio activity, negative = inhibition": "16.9%"}
{"molecule": "C=C(C)C(=O)NCCC[N+](C)(C)C", "ratio activity, negative = inhibition": "13.3%"}
{"system": "not listed separately", "assay": "qHTS assay to identify small molecule antagonists of the peroxisome proliferator-activated receptor gamma (PPARg) signaling pathway - cell viability counter screen (AID 743194); further: nearly all actives have a fitted effect of over 55% in size", "details": "PPARg-bla HEK293H viability, CellTiter-Glo luminescence, 17 h, co-treated with 50 nM rosiglitazone; series mostly up to 62.6 µM; activity change, negative = cytotoxicity: at the top concentration", "summary_of_the_method": "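Viability was measured as CellTiter-Glo luminescence in GeneBLAzer PPARg UAS-bla HEK293H cells. These cells had been exposed 17 h at 37 C to compounds together with rosiglitazone at 50 nM final, with the beta-lactamase readout taken in the same wells.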"}
{"molecule": "CC1=CC(C)C(C=O)C(C)C1", "note": "(stereo not drawn)", "activity change, negative = cytotoxicity": "-20.1%"}
{"molecule": "Cc1cc(C)c(NC(=O)CN(CC(=O)O)CC(=O)O)c(C)c1Br", "activity change, negative = cytotoxicity": "3.45%"}
{"molecule": "OC/C=C/c1ccccc1", "activity change, negative = cytotoxicity": "-4.5% [at 81.1 µM]"}
{"molecule": "C#CC(O)C(CC)CCCC", "note": "(stereo not drawn)", "activity change, negative = cytotoxicity": "-20.9%"}
{"molecule": "C=C(C)C(=O)OCCCCCCCCCCCCCCCCCC", "activity change, negative = cytotoxicity": "-4.93% [at 29.1 µM]"}
{"molecule": "CCCCCN(CCCCC)C(=O)C(CCC(=O)O)NC(=O)c1ccc(Cl)c(Cl)c1", "note": "(stereo not drawn)", "activity change, negative = cytotoxicity": "0.743%"}
{"molecule": "OCCCCCCO", "activity change, negative = cytotoxicity": "-3.12% [at 81.1 µM]"}
{"molecule": "NS(=O)(=O)c1cc2c(cc1C(F)(F)F)NC(Cc1ccccc1)NS2(=O)=O", "note": "(stereo not drawn)", "activity change, negative = cytotoxicity": "-0.424%"}
{"molecule": "CCO[Si](CCCN=C=O)(OCC)OCC", "activity change, negative = cytotoxicity": "0.589%"}
{"molecule": "CC(C=O)Cc1ccc(C(C)C)cc1", "note": "(stereo not drawn)", "activity change, negative = cytotoxicity": "-12.5%"}
{"molecule": "CC1=CC(=O)CCC1", "activity change, negative = cytotoxicity": "-0.182%"}
{"molecule": "CCCOCC(C)OCC(C)O", "note": "(stereo not drawn)", "activity change, negative = cytotoxicity": "12.1% [at 81.1 µM]"}
{"molecule": "OC[C@H]1O[C@@H]2O[C@H]3[C@H](O)[C@@H](O)[C@@H](O[C@H]4[C@H](O)[C@@H](O)[C@@H](O[C@H]5[C@H](O)[C@@H](O)[C@@H](O[C@H]6[C@H](O)[C@@H](O)[C@@H](O[C@H]7[C@H](O)[C@@H](O)[C@@H](O[C@H]8[C@H](O)[C@@H](O)[C@@H](O[C@H]9[C@H](O)[C@@H](O)[C@@H](O[C@H]1[C@H](O)[C@H]2O)O[C@@H]9CO)O[C@@H]8CO)O[C@@H]7CO)O[C@@H]6CO)O[C@@H]5CO)O[C@@H]4CO)O[C@@H]3CO", "activity change, negative = cytotoxicity": "-14% [at 29.1 µM]"}
{"molecule": "OCc1ccccn1", "activity change, negative = cytotoxicity": "-1%"}
{"molecule": "NC(=O)CCCCC1CCSS1", "note": "(stereo not drawn)", "activity change, negative = cytotoxicity": "7.46%"}
{"molecule": "CSc1ccc(C=O)cc1", "activity change, negative = cytotoxicity": "-7.05%"}
{"molecule": "CCCc1ccccc1O", "activity change, negative = cytotoxicity": "0.218%"}
{"molecule": "CCCC(=O)O[C@]1(C(=O)CCl)[C@@H](C)C[C@H]2[C@@H]3CCC4=CC(=O)C=C[C@]4(C)[C@@]3(F)C(=O)C[C@@]21C", "activity change, negative = cytotoxicity": "0.41%"}
{"molecule": "CCOC(=O)Cn1c(=O)sc2cccc(Cl)c21", "activity change, negative = cytotoxicity": "5.99%"}
{"molecule": "COC(=O)CCCC(=O)O", "activity change, negative = cytotoxicity": "6.69%"}
{"molecule": "C/C=C1\\C(=O)C[C@H]2[C@@H]3CCC4=CC(=O)CC[C@]4(C)[C@H]3CC[C@]12C", "activity change, negative = cytotoxicity": "-11.3%"}
{"molecule": "FC(F)(F)C(F)(F)C(F)(F)C(F)(F)C(F)(F)C(F)(F)C(F)(F)C(F)(F)C(F)(F)C(F)(F)F", "activity change, negative = cytotoxicity": "1.8% [at 5.95 µM]"}
{"molecule": "C=CC(=O)OCCCCCC", "activity change, negative = cytotoxicity": "9.94%"}
{"molecule": "COc1cc(CCC(C)=O)ccc1O", "activity change, negative = cytotoxicity": "-0.0238%"}
{"molecule": "CCn1cc(C(=O)O)c(=O)c2cc(F)c(N3CCN(C)CC3)cc21", "activity change, negative = cytotoxicity": "12.5% [at 29.1 µM]"}
{"molecule": "O=S(=O)(O)c1ccccc1O", "activity change, negative = cytotoxicity": "-14.8%"}
{"molecule": "C#CC(O)CCCCC", "note": "(stereo not drawn)", "activity change, negative = cytotoxicity": "6.54% [at 81.1 µM]"}
{"molecule": "Cc1c(C)n(CCN(C)C)c2ccc(C(=O)OCCN(C)C)cc12", "activity change, negative = cytotoxicity": "-25.6%"}
